Measurements published in the supplement of paper PMC13392028.

Tested on: PvIESI-1 RRM domain (Plasmodium vivax PVP01_0939900 aa 896-1203, GST fusion)
Assay: RBNS R-value (6-mer enrichment in protein-bound RNA vs input library) (ratio); higher = stronger binding preference; the methods of the paper give 50 / 100 / 500 nM protein instead
Outline: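 A random 40-mer in vitro transcribed RNA library was incubated at room temperature with purified GST-tagged RNA-recognition-motif regions of orthologues from three Plasmodium species, expressed in E. coli. After capture on glutathione magnetic agarose beads and three washes, bound RNA and input were reverse transcribed and sequenced on a MiSeq. The R-value reports each motif's enrichment in bound RNA over input via the Burge lab pipeline. Motifs were 6-mers from one replicate.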

| Sequence | RBNS R-value (protein concentration: 250 nM) | RBNS R-value (protein concentration: 500 nM) | RBNS R-value (protein concentration: 1000 nM) |
| --- | --- | --- | --- |
| UGAUUA | 3.86 | 4.25 | 4.11 |
| UGAUAC | 2.41 | 2.83 | 2.87 |
| GAUUGA | 2.27 | 2.42 | 2.29 |
| AUGAUG | 5.14 | 5.26 | 5.02 |
| AGUGAU | 2.41 | 2.69 | 2.63 |
| AUGAUU | 4.49 | 4.79 | 4.59 |
| GAUUUC | 2.32 | 2.49 | 2.38 |
| GAUGUG | 2.3 | 2.53 | 2.31 |
| GAUGAA | 2.73 | 2.89 | 2.83 |
| GAUGGG | 2.02 | 2.1 | 2.01 |
| GAUGAG | 2.33 | 2.49 | 2.4 |
| UGAUUC | 3.85 | 4.13 | 3.89 |
| CUGAUU | 3.89 | 4.11 | 3.75 |
| CCUUGA | 1.7 | 1.88 | 1.91 |
| UCUGAU | 2.94 | 3.21 | 3.02 |
| CAUGAU | 3.57 | 3.87 | 3.8 |
| GAUGCC | 1.89 | 2.11 | 2.06 |
| GUGAUA | 2.04 | 2.34 | 2.47 |
| CGUGAU | 2.33 | 2.54 | 2.51 |
| GACACC | 1.46 | 1.66 | 1.69 |
| UUGAUA | 2.87 | 3.36 | 3.32 |
| UGUGAU | 2.53 | 2.8 | 2.72 |
